The record followed here is PubChem BioAssay (Tox21).

SMILES strings stand for the structures. Inconclusive results are not listed. Activity calls are given as the source filed them. The call rests on the fitted dose curve; in most records, active means well fitted activation curve with a large enough effect in the repeat runs; inconclusive means weak or mixed curves; inactive means no such curve, though single readings can be large or run the other way. Non-standard residues stand in square brackets, D forms with d. Residues, ends and D or L forms follow the SMILES beside them. Orn = NCCC[C@H](N)C(=O)O
On the % scale 0 is the no-effect control and ±100 the full control effect; potency means the concentration at half of the fitted maximal effect.

Chain of Nuclear receptor subfamily 1 group I member 2 (Rattus norvegicus) (Q9R1A7 whole entry, looked up): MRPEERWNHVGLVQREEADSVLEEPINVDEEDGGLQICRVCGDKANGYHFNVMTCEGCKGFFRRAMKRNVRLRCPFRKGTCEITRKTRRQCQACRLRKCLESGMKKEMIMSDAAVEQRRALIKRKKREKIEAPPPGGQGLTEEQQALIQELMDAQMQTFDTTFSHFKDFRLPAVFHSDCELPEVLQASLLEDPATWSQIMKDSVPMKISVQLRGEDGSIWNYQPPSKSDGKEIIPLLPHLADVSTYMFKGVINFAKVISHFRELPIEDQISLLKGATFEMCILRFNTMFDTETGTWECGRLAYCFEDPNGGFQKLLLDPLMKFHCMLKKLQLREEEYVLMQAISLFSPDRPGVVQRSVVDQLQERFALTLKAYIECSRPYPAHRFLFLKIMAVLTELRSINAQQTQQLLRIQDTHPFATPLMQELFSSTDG

The target in the test is Nuclear receptor subfamily 1 group I member 2 (Rattus norvegicus) (UniProt Q9R1A7). Kind of test: Rat pregnane X receptor (rPXR) activation by small molecules, qHTS assay (AID 1346983). Further: nearly all actives have a fitted effect of over 20% in size. The settings on record: rPXR luciferase reporter cells, One-Glo luminescence, 24 h; max activation: active compounds read high. Summed up:
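Cell-based rPXR luciferase reporter assay, 2,000 cells per well, rested 5hr at 37 C before compound addition in DMSO, then 24 hr at 37 C. One-Glo reagent was added and luminescence read after 30 min at room temperature.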
In general terms: Quantitative high-throughput screening tests each substance at several concentrations.
As for `C[N+]1(CCCCC[N+]2(C)CCCC2)CCCC1`, the max activation was -2.61% (inactive). As to `CCC1OC(=O)C[C@@H](O)[C@H](C)[C@@H](O[C@@H]2O[C@H](C)C[C@H](N(C)C)[C@H]2O)[C@@H](CC=O)C[C@@H](C)C(=O)/C=C/[C@]2(C)OC2C1C` (stereo not given in full), the max activation was -4.15% (inactive).

For the compound `CCCCCCCCCCCCCC(=O)OCC(COP(=O)([O-])OCC[N+](C)(C)C)OC(=O)CCCCCCCCCCCCC` (stereo not given), the max activation is -1.21% (inactive). Regarding `CC(=NCc1ccccc1)c1ccccc1O`, the max activation is -4.51% (inactive).

In the case of `CCC(=O)OC(OP(=O)(CCCCc1ccccc1)CC(=O)N1C[C@H](C2CCCCC2)C[C@H]1C(=O)O)C(C)C` (stereo not given in full), the max activation was -3.49% (inactive). For the compound `CC12CCC(C[N+](C)(CCC[N+](C)(C)C)C1)C2(C)C` (stereo not given), the max activation is -1.76% (inactive).

Consider `NC(=O)CC[C@@H]1NC(=O)[C@H](Cc2ccccc2)NC(=O)[C@H](Cc2ccc(O)cc2)NC(=O)[C@@H](N)CSSC[C@@H](C(=O)N2CCC[C@H]2C(=O)N[C@@H](CCCN=C(N)N)C(=O)NCC(N)=O)NC(=O)[C@H](CC(N)=O)NC1=O`, for which the max activation was -0.0397% (inactive). Consider `O=C(O)Cc1nn(Cc2ccc(Br)cc2F)c(=O)c2ccccc12`, for which the max activation is 0.657% (inactive). `NCCO/C=C/[C@H](N)C(=O)O`: the max activation was -1.97% (inactive).

`CC/C(=C(/CC)c1ccc(OP(=O)(O)O)cc1)c1ccc(OP(=O)(O)O)cc1`: the max activation is -1.74% (inactive).

`CO/N=C(\C(=O)N[C@@H]1C(=O)N2C(C(=O)O)=C(COC(C)=O)CS[C@H]12)c1csc(N)n1` (stereo in doubt): the max activation is -7.73% (inactive). As to `C=CCN1C(=O)C(CC(C)C)NC1=S` (stereo not given), the max activation was 12.3% (inactive). On the same count and under the same terms, to `CN[C@H](CC(C)C)C(=O)N[C@H]1C(=O)N[C@@H](CC(N)=O)C(=O)N[C@H]2C(=O)N[C@H]3C(=O)N[C@H](C(=O)N[C@@H](C(=O)O)c4cc(O)cc(O)c4-c4cc3ccc4O)[C@H](O)c3ccc(c(Cl)c3)Oc3cc2cc(c3O[C@@H]2O[C@H](CO)[C@@H](O)[C@H](O)[C@H]2O[C@H]2C[C@](C)(N)C(O)[C@H](C)O2)Oc2ccc(cc2Cl)[C@H]1O` (stereo not given in full) belongs -3.51% (inactive); to `C=C1[C@H](CO)[C@@H](O)C[C@@H]1n1cnc2c(=O)[nH]c(N)nc21`, -2.99% (inactive). The same measure, in the same setting: to `CC(C)=CCC/C(C)=C/CC/C(C)=C/CC/C=C(\C)CC/C=C(\C)CCC=C(C)C` belongs -2.04% (inactive); to `CCN(CC)CC#CCOC(=O)C(O)(c1ccccc1)C1CCCCC1` (stereo not given), 13% (inactive). On the same count and under the same terms, to `CC(C)c1ncc([N+](=O)[O-])n1C` belongs -4.41% (inactive). Consider `N[C@H](C(=O)O)[C@@H]1CC(Cl)=NO1`, for which the max activation was -12.5% (inactive). As for `O=c1[nH]c(=O)n([C@H]2C[C@H](O)[C@@H](CO)O2)cc1/C=C/Br`, the max activation was -6.99% (inactive). Regarding `C=C1C(=C/C=C2\CCC[C@]3(C)[C@@H]([C@H](C)CCCC(C)C)CC[C@@H]23)C[C@@H](O)C[C@@H]1O`, the max activation is -2.56% (inactive).

Regarding `COc1cc2c(cc1OC)[C@@H](Cc1cc(OC)c(OC)c(OC)c1)[N+](C)(CCCOC(=O)CC/C=C/CCC(=O)OCCC[N+]1(C)CCc3cc(OC)c(OC)cc3[C@H]1Cc1cc(OC)c(OC)c(OC)c1)CC2` (stereo not given in full), the max activation is -6.15% (inactive). As for `CC(C)CCC[C@@H](C)[C@H]1CC[C@H]2[C@@H]3CC=C4C[C@@H](O)CC[C@]4(C)[C@H]3CC[C@]12C`, the max activation was -2.66% (inactive). With `CN[C@@H]1[C@@H](O[C@H]2O[C@H](CO)[C@@H](N)[C@H](O)[C@H]2O)O[C@H]2C[C@@H](N)[C@@H](O[C@H]3[C@H](O)[C@@H](O)[C@H](N)C[C@@H]3N)O[C@@H]2[C@@H]1O`, the max activation was -0.875% (inactive). Regarding `CC(C)C[C@@H]1NC(=O)[C@H](CCCN)NC(=O)[C@H](C(C)C)NC(=O)[C@@H]2CCCN2C(=O)[C@@H](Cc2ccccc2)NC(=O)[C@H](CC(C)C)NC(=O)[C@H](CCCN)NC(=O)[C@H](C(C)C)NC(=O)[C@@H]2CCCN2C(=O)[C@@H](Cc2ccccc2)NC1=O` (cyclo(V[Orn]L[dF]PV[Orn]L[dF]P)), the max activation is -16.3% (inactive). For `CC[C@H]1OC(=O)C[C@@H](O)[C@H](C)[C@@H](O[C@@H]2O[C@H](C)[C@@H](O)[C@H](N(C)C)[C@H]2O)[C@@H](CCN2C[C@H](C)C[C@H](C)C2)C[C@@H](C)C(=O)/C=C/C(C)=C/[C@@H]1CO[C@@H]1O[C@H](C)[C@@H](O)[C@@H](OC)[C@H]1OC`, the max activation is -0.718% (inactive). As to `NC[C@@H]1CC[C@@H](N)[C@@H](O[C@H]2[C@H](O)[C@@H](O[C@H]3O[C@H](CO)[C@@H](O)[C@H](N)[C@H]3O)[C@H](N)C[C@@H]2N)O1`, the max activation is -0.783% (inactive).

Take `CCOc1ccc(NC(=S)Nc2ccc(OCC)cc2)cc1`: the max activation was -1.61% (inactive). With `C[C@]12O[C@H](C[C@]1(O)CO)n1c3ccccc3c3c4c(c5c6ccccc6n2c5c31)CNC4=O`, the max activation is -24.6% (inactive). Turning to `CC/C=C\C/C=C\C/C=C\C/C=C\C/C=C\CCCC(=O)O`, the max activation is -0.855% (inactive).

In the case of `CC[C@H]1OC(=O)[C@H](C)C(=O)[C@H](C)[C@@H](O[C@@H]2O[C@H](C)C[C@H](N(C)C)[C@H]2O)[C@](C)(OC)C[C@@H](C)C(=O)[C@H](C)[C@H]2N(CCCCn3cnc(-c4cccnc4)c3)C(=O)O[C@]12C`, the max activation was 2.76% (inactive). Turning to `NC(=O)c1cc[n+](CC2=C(C(=O)O)N3C(=O)[C@@H](NC(=O)C(c4ccccc4)S(=O)(=O)[O-])[C@H]3SC2)cc1` (stereo not given in full), the max activation was -2.77% (inactive).

Take `CC(C)OC(=O)Nc1ccc2nc(-c3cscn3)[nH]c2c1`: the Potency was 8.91 µM (active). In the case of `N[C@@H](Cc1cnc[nH]1)C(=O)O`, the max activation was -4.66% (inactive). As to `C[C@@H]1O[C@@H](OC[C@H]2O[C@@H](Oc3c(-c4ccc(OCCO)c(OCCO)c4)oc4cc(OCCO)cc(O)c4c3=O)[C@H](O)[C@@H](O)[C@@H]2O)[C@H](O)[C@H](O)[C@H]1O`, the max activation was -1.87% (inactive). As for `CCCCCCOC(=O)c1cccnc1`, the max activation is -0.199% (inactive). For `CC(C)[C@H](NC(=O)[C@H](CC(=O)O)NC(=O)[C@H](CCCCN)NC(=O)[C@@H](N)CCCN=C(N)N)C(=O)N[C@@H](Cc1ccc(O)cc1)C(=O)O` (H-RKDVY-OH), the max activation was -1.21% (inactive).

Turning to `N=C(N)n1cccn1`, the max activation was -4.29% (inactive).

Turning to `Nc1nc(/C(=C/CC(=O)O)C(=O)N[C@@H]2C(=O)N3C(C(=O)O)=CCS[C@H]23)cs1`, the max activation is -1.46% (inactive). In the case of `CC1=C(/C=C/C(C)=C/C=C/C(C)=C/C=C/C=C(C)/C=C/C=C(C)/C=C/C2=C(C)CCCC2(C)C)C(C)(C)CCC1`, the max activation was -2.1% (inactive). For the compound `CC(=O)OCC(=O)[C@@]1(O)CC[C@H]2[C@@H]3C[C@H](C)C4=CC(=O)C=C[C@]4(C)[C@H]3[C@@H](O)C[C@@]21C`, the Potency was 7.94 µM (active).
